Assay outcomes deposited in PubChem BioAssay by National Center for Advancing Translational Sciences (NCATS).
An excerpt weighted towards active compounds, which were near 2.7% of everything screened.
Tau ThT inhib – tau fibrillization inhibition (ThT binding). P10636. recombinant tau K18 P301L, heparin-induced fibrillization, ThT fluorescence. Potency, µM (highest dose often 57.4 µM), most hits filed as inhibitors. 2.1% of 270,000 active; further: nearly all actives have a fitted effect of over 55% in size
Target sequence (P10636 561-689 P618L limits assumed): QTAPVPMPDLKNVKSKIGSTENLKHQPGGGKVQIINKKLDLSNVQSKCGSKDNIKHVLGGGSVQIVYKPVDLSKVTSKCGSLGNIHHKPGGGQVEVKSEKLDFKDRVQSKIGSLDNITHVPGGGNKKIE
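ThT emission at 510 nm, taken 1 hr after adding 30 uM dye, quantifies aggregates formed when 20 uM heparin acts on human tau K18 P301L for 6 hr at 37 C.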
Tau fluor cs – counter-screen for tau fibril formation inhibitors. tau K18 P301L Alexa594 fluorescence, heparin fibrillization. Potency, µM (highest dose often 57.7 µM). 0.93% of 280,000 active. AID 1463; further: nearly all actives have a fitted effect of over 55% in size
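Human tau K18 P301L (15 uM unlabeled, 0.24 uM Alexa 594-labeled) in 100 mM sodium acetate pH 7 with 20 uM heparin, 6 hr at 37 C. ThT 30 uM added, 1 hr ambient; Alexa 594 FP and total fluorescence read at 555/632 nm.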
FBPA coupling cs – inhibits coupling enzyme system, counter-screen for aldolase hits | activity change, negative = inhibition, % at 58.2 µM, hits read low | AID 2472 | 0.67% of 290,000 active | coupling enzyme system counterscreen, AmpLite Red fluorescence; in the data active means activity change below about -30%
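Counterscreen of the coupled detection system alone, without aldolase: glyceraldehyde-3-phosphate coupling enzymes plus AmpLite Red readout. Compounds at 57.5 uM final, 10 min RT preincubation, 20 min RT reaction, fluorescence 525/598 nm.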
Tau fibril FP – blocks human tau fibril formation measured by polarization | P10636 | K18 P301L tau heparin fibrillization, Alexa594 FP, 6 h | Potency, µM (highest dose often 57.7 µM), most hits filed as inhibitors | 0.39% of 280,000 active | AID 1468; further: nearly all actives have a fitted effect of over 55% in size
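K18 P301L tau (15 uM unlabeled/0.24 uM Alexa 594-labeled, final) + compound + heparin 20 uM final; 100 mM NaOAc pH 7; 6 hr 37 C; ThT 30 uM final added, 1 hr RT; FP ex 555/em 632 nm.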
Of the large screens only hits and unclear results are named; the others gave an inactive call; ! = repeats disagree; [ ] = remark or other dose. Unless noted, the call rests on the fitted dose curve; in most records, active means well fitted curve in the direction sought with a large enough effect; inconclusive means small, poorly fitted or top-dose-only effect, or another doubt; inactive means no such curve, though single readings can be large; an effect the other way counts as inactive or inconclusive.

NC(=S)Nc1cccc2cnccc12	none
O=C1C=CC2(OCCCO2)C(Br)=C1CO	Tau ThT inhib 15.8µM, Tau fibril FP inconclusive
Oc1ccc2c(c1)OCC1(O)Cc3cc(O)c(O)cc3C21 (stereo not drawn)	Tau ThT inhib 22µM, Tau fluor cs inconclusive, Tau fibril FP inconclusive
Cc1csc2nc(COc3ccccc3NC(=O)c3ccco3)cc(=O)n12	none (no result: FBPA coupling cs)
Oc1ccc2ccccc2c1C=Nc1ccc(Cl)cn1	FBPA coupling cs -46
O=C(O)c1cc(N(Cc2ccccc2O)Cc2cc(O)ccc2O)ccc1O	Tau ThT inhib 18µM, Tau fluor cs inconclusive
COc1ccc(-c2ccc3c(N)c(C(=O)NCc4ccc(C)cc4)sc3n2)cc1	Tau fluor cs inconclusive (no result: FBPA coupling cs)
O=C(NN1C(=O)c2ccccc2NC1c1ccc([N+](=O)[O-])o1)c1ccc([N+](=O)[O-])cc1 (stereo not drawn)	Tau ThT inhib 3.16µM, Tau fluor cs inconclusive, Tau fibril FP inconclusive
O=C(CSc1nnc(-c2ccncc2)o1)c1cccc([N+](=O)[O-])c1	Tau ThT inhib inconclusive
COc1cc(Cl)c(C)cc1NC(=O)CSc1cc(-c2ccccc2)nc(C)n1	Tau ThT inhib inconclusive (no result: FBPA coupling cs)
N#C/C(=C\c1ccncc1)c1nc2ccccc2[nH]1	Tau ThT inhib inconclusive
COc1ccc(CCNC(=O)c2ccc(Cn3c(=O)c4ccccc4n(Cc4cc(C)ccc4C)c3=O)cc2)cc1OC	none (no result: FBPA coupling cs)
COc1cc(/C=C/C(=O)c2c(O)ccc3c(C)cc(=O)oc23)ccc1O	Tau ThT inhib 16µM
CCc1ccc(CNC(=O)c2cc3c(=O)n(Cc4cccs4)ccc3nc2C)cc1	Tau ThT inhib inconclusive (no result: FBPA coupling cs)
O=C(Nc1ccc(N2CCOCC2)c(Cl)c1)c1ccc(Br)o1	Tau ThT inhib inconclusive, Tau fluor cs inconclusive, FBPA coupling cs -32, Tau fibril FP inconclusive
CN(C)c1ccc(C(=C2C=CC(=[N+](C)C)C=C2)c2ccc(N(C)C)cc2)cc1	Tau ThT inhib 5µM, Tau fluor cs 7.1µM[quencher], FBPA coupling cs -58, Tau fibril FP 16µM
Oc1ccc2ccccc2c1C=NCc1ccccc1	Tau ThT inhib inconclusive, Tau fluor cs inconclusive, FBPA coupling cs -32, Tau fibril FP inconclusive
Cc1cccc(N2CSC3=C(C#N)C(c4ccc(C)o4)CC(=O)N3C2)c1 (stereo not drawn)	Tau ThT inhib 14µM, Tau fibril FP inconclusive
COc1ccc(/C=N/Nc2ccc(C(=O)O)cc2)cc1OC	Tau ThT inhib inconclusive
COc1ccc2nc(-c3ccco3)c(-c3ccco3)nc2c1	Tau ThT inhib 4.5µM, Tau fluor cs 7.9µM[quencher], FBPA coupling cs -32, Tau fibril FP inconclusive
CC1(C)CC(=O)C(=CN2CCN(C(=O)c3ccco3)CC2)C(=O)C1	Tau ThT inhib inconclusive, Tau fibril FP inconclusive
Cn1c(SCc2ccc(F)cc2)nc2ccc(C(=O)NCc3ccc(F)cc3)cc21	Tau fluor cs inconclusive (no result: FBPA coupling cs)
CCOc1cc(-c2cc(-c3ccc(N)cc3)nc(N)c2C#N)ccc1O	Tau ThT inhib inconclusive, Tau fluor cs 14µM[quencher], Tau fibril FP inconclusive
Oc1ccc2ccccc2c1/C=N/Nc1ccccc1	Tau ThT inhib 18µM, Tau fluor cs 11µM[quencher], Tau fibril FP inconclusive
COc1ccc(OCC(O)CNC(=O)c2ccc(Br)cc2)cc1 (stereo not drawn)	none
N#Cc1c(N)sc2c1CCCCCC2	Tau ThT inhib inconclusive, Tau fluor cs inconclusive
Cc1cc2c(Nc3cccc(O)c3)ncnc2s1	none (no result: Tau ThT inhib, Tau fluor cs, Tau fibril FP)
O=C(/C=C/c1ccc(-c2ccccc2)o1)c1ccccc1	none
COc1ccc(C(=O)N2CCN(Cc3cc(=O)n4nc(-c5ccccc5C)sc4n3)CC2)cc1OC	none (no result: FBPA coupling cs)
NNc1nc2ccc(Cl)cc2s1	Tau ThT inhib 22µM, Tau fluor cs 14µM[quencher], Tau fibril FP inconclusive
COC(=O)/C=c1\sc2ncnn2c1=O	Tau ThT inhib 16µM, Tau fibril FP 14µM
COc1ccc(N/C=C\C(=O)c2ccc3c(c2)OCO3)cc1OC	Tau ThT inhib 2.8µM, Tau fluor cs inconclusive
c1ccc(-c2nc(-c3ccccc3)c(NC3CCCCC3)o2)cc1	Tau ThT inhib inconclusive
CCN(CC)c1ccc(N=Cc2cc(Br)ccc2O)cc1	Tau ThT inhib 15.8µM, Tau fluor cs inconclusive, Tau fibril FP inconclusive
CN(C)C(=O)/N=N/C(=O)N(C)C	Tau ThT inhib 7.9µM, Tau fibril FP 14µM (no result: FBPA coupling cs)
